Over roughly 1,600 compounds, “plate-normalized OD600 growth (mean of duplicates)” has its median near 0.31; the lowest 2% begin near 0.23. The full list was thinned out, with the lowest values kept by preference.
Tested on: Escherichia coli BW25113
Assay: plate-normalized OD600 growth (mean of duplicates) (OD600 (normalized)); higher = more growth (less inhibition)
Conditions: 10 µM
Description: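 E. coli BW25113 in LB (100 µl, 96-well, no shaking) was exposed to 10 µM of each compound (here the ChemBridge subset of a ~30,000-member library) and grown at 37°C for 24 h or 15°C for 48 h, in duplicate. Growth was read as OD600 and the duplicate ODs were normalized across screening plates to correct plate-to-plate variation.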

SMILES | plate-normalized OD600 growth (temperature: 15°C, 48 h) | plate-normalized OD600 growth (temperature: 37°C, 24 h)
CN(CCc1ccccn1)Cc1ccc(Cl)c(Cl)c1 | 0.222 | 0.622
CC(=O)NC(Cc1ccccc1)Cc1ccccc1 | 0.248 | 0.608
N#CC1=C(N)N2C(=C(C#N)C1c1c(F)cccc1Cl)Sc1ccccc12 (stereo not given) | 0.27 | 0.622
CCCCOc1ccc(CN2CCN(CCOCCO)CC2)cc1 | 0.216 | 0.626
N#CCCN(CCN1CCCC1)S(=O)(=O)c1cccc2nsnc12 | 0.253 | 0.624
O=C(Nc1ccccc1F)c1ccc([N+](=O)[O-])o1 | 0.201 | 0.592
CCSc1sc(CC)cc1C(N)=O | 0.239 | 0.621
CCN(CC)CCN(C)Cc1cccc([N+](=O)[O-])c1 | 0.245 | 0.601
CC(C)NCC(=O)NC12CC3CC(CC(C3)C1)C2 | 0.266 | 0.656
O=[N+]([O-])c1ccccc1/C=C/CN1CCCCC1CO (stereo not given) | 0.264 | 0.63
CN(C)c1nc(N)nc(-c2ccco2)n1 | 0.226 | 0.632
O=C1CCCc2c1nc(-c1cccc([N+](=O)[O-])c1)n2O | 0.224 | 0.596
O=C(c1sc2ccccc2c1Cl)N1CCN(CCN2C(=O)C3C4C=CC(C4)C3C2=O)CC1 (stereo not given) | 0.243 | 0.611
CCC(CO)NC1=C([N+](=O)[O-])C(=O)CC(C)(C)C1 (stereo not given) | 0.282 | 0.666
Cc1cc(C)n(-c2nc(-c3ccc(F)cc3)cs2)n1 | 0.254 | 0.625
O=C(/C=C/c1ccc(-c2cc(Cl)ccc2Cl)o1)c1ccco1 | 0.25 | 0.612
O=C(O)Cn1c2ccccc2c2cc([N+](=O)[O-])ccc21 | 0.226 | 0.625
O=C(O)CSc1ccc(Br)cc1 | 0.222 | 0.609
Cc1cc(C)c(S(=O)(=O)Nc2cc(C)on2)c(C)c1 | 0.243 | 0.612
CCOC(=O)N1CCN(Cc2ccc(N(C)C)cc2)CC1 | 0.219 | 0.58
CCN(CC)CCCOc1ccc([N+](=O)[O-])cc1 | 0.246 | 0.624
COc1ccccc1NS(=O)(=O)c1ccc(C(C)(C)C)cc1 | 0.254 | 0.618
Cc1cc(=O)[nH]c(SCC(=O)Nc2ccc(Br)cc2)c1C#N | 0.214 | 0.594
O=C1CC(N2CCOCC2)C(=O)N1c1ccc(I)cc1 (stereo not given) | 0.257 | 0.645
CN1CCCN(Cc2cccc([N+](=O)[O-])c2)CC1 | 0.22 | 0.627
Fc1ccccc1OCCSc1ncnc2nc[nH]c12 | 0.258 | 0.613
CC(=O)c1ccc(NS(=O)(=O)c2cc(S(=O)(=O)c3ccccc3)ccc2C)cc1 | 0.278 | 0.649

SMILES | plate-normalized OD600 growth (temperature: 15°C, 48 h) | plate-normalized OD600 growth (temperature: 37°C, 24 h)
COc1ccc(S(=O)(=O)N2CCCC(C)C2)cc1 (stereo not given) | 0.266 | 0.639
CC(=O)c1sc(Nc2ccc(Oc3ccccc3)cc2)nc1C | 0.223 | 0.607
C=CCNC(=O)c1ccc(CN2CCc3ccccc3C2)cc1 | 0.217 | 0.6
O=C(c1cccnc1)N1CCN(C(=O)c2ccco2)CC1 | 0.24 | 0.631
Cc1ccc(-c2nc3ccccc3[nH]2)cc1N | 0.222 | 0.616
Cc1nn(-c2ccccc2)c(N2CCCCC2)c1C=O | 0.266 | 0.62
Cc1n[nH]c(=O)c2cc3c(C)n[nH]c(=O)c3cc12 | 0.259 | 0.622
COc1cccc(N2CCN(C3C4CC5CC(C4)CC3C5)CC2)c1 (stereo not given) | 0.291 | 0.627
N#CSCCCCOc1ccccc1Cl | 0.251 | 0.605
COC(=O)Nc1ccc(S(=O)(=O)N2CCCCC2)cc1 | 0.238 | 0.599
O=C(O)CCC(=O)Nc1ccc(-c2nc3ccccc3[nH]2)cc1 | 0.247 | 0.602
Cc1cc(C)n(C(=O)c2ccccc2Br)n1 | 0.226 | 0.655
CC1(C)CC(=O)C2=C(C1)Nc1ccccc1NC2c1cc2c(cc1[N+](=O)[O-])OCO2 (stereo not given) | 0.225 | 0.606
N#CC1=C(N)NC(SCC(=O)Nc2ccc(Br)cc2)=C(C#N)C12CCCCC2 | 0.252 | 0.586
COc1ccc(CNCCC2CCOC(C)(C)C2)cc1 (stereo not given) | 0.263 | 0.65
CC(=O)Nc1ccc(S(=O)(=O)N2CCN(C)CC2)cc1 | 0.258 | 0.646
CCC1CCCCN1C(=O)c1cccs1 (stereo not given) | 0.225 | 0.613
O=C(Nc1ccncc1)c1ccc(Cl)cc1Cl | 0.263 | 0.623
CC(=O)Nc1cccc(NC(=O)Nc2cccc(Cl)c2)c1 | 0.236 | 0.585
COc1ccc(S(=O)(=O)N2CCN(Cc3cccc(F)c3)CC2)cc1 | 0.245 | 0.614
O=C(CN1CCCCC1)NC12CC3CC(CC(C3)C1)C2 | 0.274 | 0.65
COc1cc(C)c(N)cc1C(C)C | 0.226 | 0.6
CC(=O)Nc1ccc2oc(-c3cccc(I)c3)nc2c1 | 0.235 | 0.614
CCOC(=O)N1CCN(Cc2cc(C)ccc2C)CC1 | 0.266 | 0.646
O=[N+]([O-])c1ccc(-c2nnc(-c3ccccc3Cl)o2)cc1 | 0.244 | 0.601
COc1ccc(C)cc1NCc1ccc(SC)cc1 | 0.282 | 0.644
N#CC1=C(N)OC2=C(C(=O)CCC2)C1c1cccnc1 (stereo not given) | 0.238 | 0.629

SMILES | plate-normalized OD600 growth (temperature: 15°C, 48 h) | plate-normalized OD600 growth (temperature: 37°C, 24 h)
CCOC(=O)N1CCN(Cc2ccccc2Cl)CC1 | 0.244 | 0.621
Cc1cccc(N2C(=O)CC(N3CCN(Cc4ccccc4)CC3)C2=O)c1 (stereo not given) | 0.254 | 0.616
COc1ccc(N/C=C(/c2cc(O)ccc2O)[N+](=O)[O-])cc1 | 0.255 | 0.624
CCCCOC(=O)Nc1nnc(CCc2ccccc2)s1 | 0.265 | 0.623
c1ccc(OCCCCN2CCCCC2)cc1 | 0.241 | 0.621
COc1ccc(C(C)=O)cc1Cc1c(O)nc(SC)[nH]c1=O | 0.247 | 0.629
CCN1CCN(C/C=C/c2ccccc2)CC1 | 0.28 | 0.634
O=C(O)CSc1cccc(C(=O)Nc2ccc(Br)cc2)c1 | 0.249 | 0.611
NNC(=O)c1cc(-c2ccc([N+](=O)[O-])cc2)nc2ccccc12 | 0.251 | 0.647
COc1ccc(NCc2ccc(C)s2)cc1OC | 0.244 | 0.604
COc1cc(OC)cc(C(=O)Nc2cccc(C)c2C)c1 | 0.253 | 0.63
O=C1CCCc2c1nn(-c1ccccc1)[n+]2[O-] | 0.249 | 0.618
O=C(Nc1ccccc1NC(=O)c1ccccc1F)c1ccccc1F | 0.263 | 0.627
C/C=C(\C)CN1CCN(CCOCCO)CC1 | 0.269 | 0.664
COc1ccc(S(=O)(=O)N2CCCC2)cc1 | 0.219 | 0.612
CC(=O)Nc1ccc(-c2cc(-c3ccc(NC(C)=O)cc3)nc(-c3ccccc3)n2)cc1 | 0.246 | 0.587
Cc1ccc(NCc2ccc([N+](=O)[O-])cc2)cc1C | 0.237 | 0.605
CC(C)CS(=O)(=O)c1cccs1 | 0.253 | 0.616
Brc1ccc(CN2CCN(Cc3ccc4c(c3)OCO4)CC2)s1 | 0.262 | 0.639
O=C(c1ccco1)N1CCN(c2ccc([N+](=O)[O-])cc2)CC1 | 0.244 | 0.617
O=C(O)c1ccc2c(c1)C(=O)N(c1c[nH]c(=O)[nH]c1=O)C2=O | 0.239 | 0.592
CCOc1ccc(Nc2nc(-c3ccc(C)c(C)c3)cs2)cc1 | 0.248 | 0.605
CC(Nc1cc(=O)n(C)c(=O)[nH]1)c1ccccc1 (stereo not given) | 0.254 | 0.611
c1ccc(CCN2CCC(N3CCOCC3)CC2)cc1 | 0.239 | 0.618
CCCCOc1ccc(C2(C)CC(=O)NC2=O)cc1 (stereo not given) | 0.258 | 0.634
O=C(/C=C/c1ccc(-c2ccc(F)cc2)o1)c1cccs1 | 0.253 | 0.617
CCN(CCN(C)C)C1CCCCCC1 | 0.26 | 0.618

SMILES | plate-normalized OD600 growth (temperature: 15°C, 48 h) | plate-normalized OD600 growth (temperature: 37°C, 24 h)
Cc1cc(C)n(C(=O)c2ccccc2F)n1 | 0.251 | 0.635
COc1ccc(-c2cc(=O)n(CCC#N)[nH]2)cc1 | 0.266 | 0.622
Cn1cccc1C1Nc2ccccc2NC2=C1C(=O)CC(C)(C)C2 (stereo not given) | 0.222 | 0.609
CCN(CC)CCN(C)C/C=C/c1ccccc1 | 0.208 | 0.608
CN(C)c1ccc(CN2CCc3ccccc3C2)cc1 | 0.244 | 0.619
COc1ccc(NC(=O)c2ccccc2Br)c(OC)c1 | 0.258 | 0.615
[O-][n+]1onc2c(-c3ccccc3)nnc(-c3ccccc3)c21 | 0.254 | 0.616
Cc1ccc(OCCCNC(C)(C)C)cc1 | 0.244 | 0.608
CCn1c(C)c(C=O)c2cc([N+](=O)[O-])ccc21 | 0.223 | 0.608
C=C(C)CN(CC)C1CCN(C(C)=O)CC1 | 0.226 | 0.627
CC(C)(C)NC(=O)c1ccccc1C(=O)NC(C)(C)C | 0.263 | 0.63
COc1ccc(-c2c(C)[nH]n3c(=O)cc(-c4ccc([N+](=O)[O-])cc4)nc23)cc1 | 0.24 | 0.608
Cc1nc(-c2ccccc2)cc(N2CCCC2)n1 | 0.253 | 0.616
COc1cc(CN2CCSCC2)c([N+](=O)[O-])cc1OC | 0.23 | 0.6
CC(=O)Nc1ccc(S(=O)(=O)N2CCCC(CO)C2)cc1 (stereo not given) | 0.29 | 0.63
c1ccc(CCN2CCN(c3ccccc3)CC2)cc1 | 0.227 | 0.62
NS(=O)(=O)c1ccc(-c2ccc(C=O)o2)cc1 | 0.227 | 0.612
N#Cc1c(NC(=O)c2cc3ncc(Br)cn3n2)sc2c1CCCC2 | 0.263 | 0.623
CCN(Cc1ccccc1)C(=O)Cc1ccccc1 | 0.262 | 0.642
Cc1ccc(NC(=O)[C@@H]2C3C=CC(C3)[C@@H]2C(=O)O)c(C)c1 (stereo not given in full) | 0.247 | 0.648
Brc1ccc(CN2CCN(c3ccccn3)CC2)cc1 | 0.267 | 0.614
O=C(CC1Nc2ccccc2NC1=O)Nc1ccccc1 (stereo not given) | 0.24 | 0.597
Cc1[nH]n(-c2ccccc2)c(=O)c1C=O | 0.224 | 0.605
CN(CCCc1ccccc1)CCc1ccccn1 | 0.26 | 0.659

Source: the supplement of paper PMC4371806
